Pf growth 96h: Primary qHTS for delayed death inhibitors of the malarial parasite plastid, 96 hour incubation; Potency, µM (highest dose often 28.7 µM), for the others: top-dose activity change, negative = inhibition, most hits filed as inhibitors; AID 504834, 2011; actives 6.9% (n = 320,000); P. falciparum luciferase reporter growth, 96 h; further: potency means the concentration at half of the fitted maximal effect; on the % scale 0 is the no-effect control and ±100 the full control effect
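96 h incubation, 37 C, 5% CO2, of luciferase-reporter P. falciparum-infected RBCs (2% hematocrit, 0.05% parasitemia final) with test compounds; endpoint luminescence.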
Shiga toxin inh: A qHTS for Small Molecule Inhibitors of Shiga Toxin | Vero cells, Shiga toxin protein synthesis inhibition reporter | inhibition, % at 38.7 µM | actives 9.2% (n = 290,000) | AID 2315, 2010; in the data active means inhibition mostly above about 28%, no sharp cut-off; inactive means mostly below about 43%; further: 0% is about no effect
Pf growth 48h: Primary qHTS for delayed death inhibitors of the malarial parasite plastid, 48 hour incubation. P. falciparum luciferase growth in erythrocytes, 48 h. Potency, µM (doses to about 28.7 µM), without a hit: top-dose activity change, negative = inhibition, actives largely listed as inhibitors. actives 5.9% (n = 310,000); further: potency means the concentration at half of the fitted maximal effect; on the % scale 0 is the no-effect control and ±100 the full control effect
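A one-generation exposure of luciferase-tagged malaria parasites in RPMI 1640/Albumax erythrocyte culture, 37 C and 5% CO2. Inhibition is inferred from decreased luminescence after adding detection reagent.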
CHX counter: Cycloheximide Counterscreen for Small Molecule Inhibitors of Shiga Toxin | AID 2314, 2010 | cell reporter, cycloheximide protein synthesis inhibition counterscreen | actives 12% (n = 300,000) | max response, %; in the data active means max response mostly above about 13%, no sharp cut-off; inactive means mostly below about 14%; further: read at 38.3 µM for the half of the compounds with a filed dose; 0% is about no effect
Starred values were filed as active, the others as inactive; i = inactive; ? = inconclusive; / = not tested or not shown; [ ] = another dose, or the depositor's remark. Only some compounds are listed: those with a hit (about 21% of all), similar ones and a draw of the others. Unless noted, the call rests on the fitted dose curve; in most records, active means well fitted inhibition curve with a large enough effect; inconclusive means small, poorly fitted or top-dose-only effect, or another doubt; inactive means no such curve, though single readings can be large or run the other way.

SMILES | Pf growth 96h | Shiga toxin inh | Pf growth 48h | CHX counter
CCC(C)C(NC(=O)OC(C)(C)C)C(=O)NC1COC2CC(n3ccc(=O)[nH]c3=O)OC12 (configuration not stated) | / | 8 | / | -6
Cc1ccc(S(=O)(=O)N2CCN(S(=O)(=O)N3CCCCC3)CC2)cc1 | 18% | 9 | 15% | 4
CN(CC(O)COCc1ccccc1F)C1CCCCC1 (configuration not stated) | -6% | 8 | 22% | 13
S=C(Nc1ccc(N2CCOCC2)cc1)Nc1ccc2snnc2c1 | 45% | 14 | 9% | 22
CCOc1ccc(OCCSc2nc(C)cc(=O)[nH]2)cc1 | ? | 124* | 28% | 30*
Cc1nc(SCC(=O)NCc2ccco2)c2c3c(sc2n1)CCCC3 | ? | 43* | / | 24*
O=C(CN1CCN(c2ccc(F)cc2)CC1)Nc1ccc(S(=O)(=O)N2CCOCC2)cc1 | 18% | -2 | -13% | 7
COc1ccc(-c2[nH]ncc2CNC(C)c2cn(C)nc2C)c(F)c1 (configuration not stated) | 15% | -12 | 15% | -1
COc1cccc(C(=O)Nc2ccc(NC(=O)C3CC=CCC3C(=O)O)cc2)c1 (configuration not stated) | 12µM* | 77* | 150% | 24*
COc1ccc(C(=O)NCCNc2ccccc2[N+](=O)[O-])cc1 | 21% | 77* | 50% | 32*
CN(C)C(CNC(=O)c1ccc(S(=O)(=O)Nc2cccc(C(F)(F)F)c2)cc1)c1ccco1 (configuration not stated) | -7% | / | ? | /
CCOC(=O)c1cnc(-n2nc(C)cc2C)nc1Nc1ccc(N(C)C)cc1 | 3.3µM* | 12 | 5.2µM* | 9
CCOC(OCC)P(=O)(c1ccccc1)c1ccccc1 | 12µM* | 4 | 9% | 4
O=C(Nc1ccccc1C(=O)Nc1ccc(F)cc1)c1ccco1 | 10% | 40 | 117% | 11
CC(=O)N1CCN(c2ccc(NC(=O)c3cccc(C)c3)cc2)CC1 | ? | / | 70% | 13*
Cc1ccc2nc(-c3ccc(NC(=O)COC(=O)c4ccc([N+](=O)[O-])o4)cc3)sc2c1 | 223% | 91* | 225% | 53*
CC/C(C)=N/Nc1nc(-c2cc3cccc(OC)c3oc2=O)cs1 | 34% | 53* | 110% | 47*
O=C(O)c1cccc(S(=O)(=O)N2CCN(Cc3ccc4c(c3)OCO4)CC2)c1 | 36% | -21 | 2% | -2
O=C(CSc1nnc(Cc2ccccc2)o1)N1CCCC1 | -1% | 21 | 13% | 16
Cc1ccc(C(=O)N/C(=C\c2ccco2)C(=O)NCCCn2ccnc2)cc1 | 9.3µM* | -4 | 40% | 1
COc1cccc(OC)c1CNC(=O)C1CCC(=O)N(CC2CCCCC2)C1 (configuration not stated) | -1% | -2 | ? | 9
CNC(=O)C1=C(C)Nc2nc3ccccc3n2C1c1cccc(OC)c1 (configuration not stated) | 90% | -3 | / | -2
CN(CCCN1CCOCC1)C(=O)c1cc(COc2c(F)cccc2F)on1 | 40% | 11 | -9% | 3
CC(C)C(OC(=O)c1nsc(Cl)c1Cl)C(=O)NC1CCCCC1 (configuration not stated) | 18% | -8 | 14% | -4
CC1(C)CC(=O)c2cc(NC(=O)c3ccc(F)cc3)c(=O)oc2C1 | 20% | -4 | 2% | 2
SMILES | Pf growth 96h | Shiga toxin inh | Pf growth 48h | CHX counter
COCc1nnc(NC(=O)C2CC(=O)N(CCc3ccc(F)cc3)C2)s1 (configuration not stated) | 33% | -6 | 22% | -5
Cc1ccc2nccc(C(=O)N3CCCC(Nc4ccc(C)c(C)c4)C3)c2c1 (configuration not stated) | -17% | -8 | ? | -10
COc1cc([N+](=O)[O-])ccc1NC(=O)CC1SC(=Nc2ccc(F)cc2)N(CCC2=CCCCC2)C1=O (configuration not stated) | 1.9µM* | -11 | ? | 3
CCN(CC(=O)Nc1ccc(NC(C)=O)cc1)C(=O)c1ccc2c(c1)S(=O)(=O)N=C1CCCCCN12 | 35% | / | -24% | /
O=C1Nc2ccccc2C12OC1CCCCC1O2 (configuration not stated) | 3.7µM* | 12 | 12µM* | -1
COC(=O)c1ccc(C(=O)OC)c(NC(=O)CN(C)Cc2ccc(Cl)c(Cl)c2)c1 | ? | -7 | 10µM* | -3
CC12C(=O)N(Cc3ccco3)C(=O)C1C1c3ccccc3C2c2ccccc21 (configuration not stated) | / | 42 | ? | 46*
C=CCN1C(=O)NC(=O)/C(=C/c2cccn2C)C1=O | 0% | -22 | 10% | -3
C=CCc1cccc2cc(C(=O)NC3CCCCC3)c(=O)oc12 | 127% | 88* | -1% | 28
COC(=O)c1ccccc1NC(=O)CSc1nc(C)cc(C)n1 | 43% | -10 | 19% | -4
O=c1[nH]c(=S)n(-c2ccc(Br)cc2)c(O)c1C=Nc1ccc(N2CCOCC2)cc1 | -13% | 0 | 41% | 16*
CCCNC(=O)C1(O)c2cc(Br)ccc2NC(=O)N1c1ccc(Cl)cc1 (configuration not stated) | 31% | -16 | 2%[0.00184 µM] | -5
O=c1oc(-c2cccs2)nc2sc3c(c12)CCCC3 | 1% | 0 | / | -2
Clc1cccc(Cl)c1CSc1nnc(-c2ccncc2)s1 | 2.1µM* | 15 | 2.6µM* | -2
Cc1cc(NC(=O)c2ccc(Cl)cc2)ccc1NC(=O)c1ccccc1Cl | 3.7µM* | 10 | 12% | 7
O=C(Cc1cccs1)NC1C(=O)N2C(C(=O)[O-])=C(C[n+]3ccccc3)CSC12 (configuration not stated) | 2% | / | -9% | /
N=c1c2c3c(sc2ncn1Cc1ccccc1)CCCC3 | 47% | -8 | ? | 0
COCCCNc1nc2ccccc2nc1NS(=O)(=O)c1cccc(C)c1 | 18% | -9 | ? | 7
O=C(Cc1ccccc1)Nc1cccc(-c2nnc(-c3ccco3)o2)c1 | -14% | 86* | 6% | 30*
CNC(=S)Nc1ccc(-c2nc3ccc(C)cc3s2)cc1 | i | 95* | i | 30*
CC(C)C(C(=O)NCC1CCCO1)N(Cc1ccccc1)C(=O)CNS(=O)(=O)c1ccccc1 (configuration not stated) | 15% | 5 | -10% | -8
COc1ccc(C(=O)OCCCc2cc3ccccc3c(=O)o2)cc1 | 59% | / | 41% | /
CC(C)(C)C(=O)Nc1nc(-c2ccc3c(c2)OCO3)cs1 | 20% | 51* | / | 24*
N#Cc1ccc(/C=C\c2nccc3c2[nH]c2ccccc23)cc1 | -26% | 17 | 3.3µM* | 6
S=C(Nc1ccc2c(c1)OCCO2)Nc1ccc2c(c1)OCO2 | 35% | 120* | 227% | 57*
CC(=O)Oc1ccc(C(=O)N2c3ccccc3NC(=O)C2C)cc1 (configuration not stated) | -16% | -7 | -8% | -2
CSc1cccc(N2CC(C(=O)NCCC3=CCCCC3)CC2=O)c1 (configuration not stated) | 0% | / | -14% | /
COc1cccc(/C=N/NC(=O)c2nc(-c3ccccc3)cc(-c3ccccc3)n2)c1O | 2% | 13 | 5% | 15*

High-throughput results from PubChem.
